# PubChem BioAssay (Tox21)
# Records with an inconclusive call do not appear. A call without a number means that no potency is given here. More than one record can exist for a structure, and the calls need not agree. Unmarked numbers belong to inactive results. Active and inactive are the calls of the source. The call rests on the fitted dose curve; in most records, active means well fitted activation curve with a large enough effect in the repeat runs; inconclusive means weak or mixed curves, or effect the other way; inactive means no such curve, though single readings can be large or run the other way.
# Assay: qHTS assay to identify small molecule agonists of the retinoic acid receptor (RAR) signaling pathway (AID 1159553)
# Conditions: C3RL4 RARE luciferase reporter, agonist, 6 h; activation: at 73.3 µM (top of the series) unless noted
# From the text: National Center for Advancing Translational Sciences [NCATS] NIH Chemical Genomics Center [NCGC] U.S. Environmental Protection Agency [EPA] National Institutes of Environmental Health Sciences [NIEHS] National Toxicology Program [NTP] Assay overview: All-trans Retinoic acid (atRA) is the potent natural metabolite of retinol and plays an important role in normal embryonic development and maintenance of cellular phenotype in adult animals. atRA is the activating ligand for the retinoic acid receptors (RARs) which form heterodimers with retinoid X receptors (RXRs) on the retinoic acid response element (RARE). Through activation of the RAR/RXRs nuclear receptors, atRA regulates the transcription of a large number of protein-coding genes and regulatory RNAs. Intracellular levels of atRA are controlled by the retinol signaling pathway (RSP) that regulates the biosynthesis and catabolism of atRA to maintain physiological levels. Chemicals that interfere with the RSP can cause abnormal intracellular levels of atRA and therefore are potential developmental toxicants. To assess compounds for the potential adverse effect on embryonic development through interfering with retinol signaling, a cell-based RARE luciferase reporter gene assay was used. C3RL4 cell line (OARSA/CFSAN/FDA, Laurel, MD) was used to screen Tox21 10K compound library for identifying activators of the RSP.
# Assay Protocol Summary: C3RL4 cells were seeded at 1,000/well in 5 uL of assay medium into white solid 1,536-well tissue culture plates (Greiner Bio-One North America Inc. Monroe, NC) using a Multidrop Combi (Thermo Scientific, Waltham, MA) dispenser. After incubation at 37 C and 5% CO2 for an overnight, 23 nL of compounds dissolved in DMSO, positive control or DMSO only were transferred by a Pintool station (Kalypsys, San Diego, CA). After 6 hr incubation at 37 C and 5% CO2, 5 uL of Amplite Luciferase reagent (AAT Bioquest Inc. Sunnyvale, CA) was added to each assay plate using a Flying Reagent Dispenser (FRD) (Aurora Discovery, San Diego, CA). Luminescence was quantified on a ViewLux plate reader (PerkinElmer, Waltham, MA) after 30 min incubation at room temperature.
# Potency means the concentration at half of the fitted maximal effect.
Compound,Potency,activation
CCCC1COC(Cn2cncn2)(c2ccc(Cl)cc2Cl)O1 (stereo not given),inactive,
O=C(NC(=O)c1c(F)cccc1F)Nc1cc(Cl)c(OC(F)(F)C(F)C(F)(F)F)cc1Cl (stereo not given),inactive,
C#CC(C)(C)NC(=O)c1cc(Cl)cc(Cl)c1,inactive,
Cc1cccc([N+](=O)[O-])c1,inactive,
CCOP(=S)(OCC)SCCSCC,inactive,
Cc1[nH]c(=O)n(C(C)(C)C)c(=O)c1Cl,inactive,
O=NN1CCCC1,inactive,
CC(C)(C)C(O)(CCc1ccc(Cl)cc1)Cn1cncn1 (stereo not given),,-3.95% [at 94.8 µM] (active)
CC(Oc1ccc(Cl)cc1Cl)C(=O)O (stereo not given),inactive,
CC(C)C1(C)N=C(c2nc3ccccc3cc2C(=O)O)NC1=O (stereo not given),inactive,
CC(C#N)CCC#N (stereo not given),inactive,
Clc1ccccc1Cl,inactive,
CCOP(=S)(OCC)Oc1cnc2ccccc2n1,inactive,
O=S(=O)(c1ccc(O)cc1)c1ccc(O)cc1,inactive,
CN(C)N=O,inactive,
OCCN(CCO)CCO,inactive,
COP(N)(=O)SC (stereo not given),inactive,
CCCCCCCCCl,inactive,
CC(=O)C=C(C)C,inactive,
Cc1cc(-c2cc(C)c(N)c(C)c2)cc(C)c1N,inactive,

Compound,Potency,activation
O=[N+]([O-])c1ccc([As](=O)(O)O)cc1,inactive,
Clc1cccc(Cl)c1Cl,inactive,
O=c1[nH]c2ccccc2c(=O)o1,inactive,
CC(C)(C)OOC(=O)c1ccccc1,inactive,
CC(C)N1C(=O)c2ccccc2NS1(=O)=O,inactive,
CC(C)OC(=O)Nc1cccc(Cl)c1,6.11 µM (active),
NCCc1ccc(O)cc1,inactive,
CNC(=O)Oc1ccccc1OC(C)C,inactive,
CC1C=[C-]C=C1.[C-]#[O+].[C-]#[O+].[C-]#[O+].[Mn],inactive,
CC(C)OC(=O)Nc1ccccc1,30.7 µM (active),
COCCl,inactive,
O=S(=O)(c1ccc(Cl)cc1)c1cc(Cl)c(Cl)cc1Cl,inactive,
CCOP(OCC)OCC,inactive,
CCCN(CCC)N=O,inactive,
OC(O)C(Cl)(Cl)Cl,inactive,
O=Cc1cccc(Oc2ccccc2)c1,inactive,
C1CN2CCN1CC2,inactive,
Cc1ccc(N)cc1Cl,inactive,
Cc1cc(Cl)ccc1O,inactive,

# Same assay, conditions: C3RL4 RARE luciferase reporter, agonist, 6 h; at 73.3 µM (top of the series)
row,Compound,activation
1,CC(C)(C)C(O)(CCc1ccc(Cl)cc1)Cn1cncn1 (stereo not given),-2.94%
